Experimental data from ChEMBL document CHEMBL3988442, “University of Dundee, Small-Polar-MMV Screening Library” (2021).
For some of these results: Entries with a potency or affinity are not part of this list.

Key:
Design in all cases: scale not given: direction of the effect not stated beside the values
[1] = target: Protein translocase subunit SecA (Escherichia coli (strain K12)) (UniProt P10408); assay: Assay to Identify E. coli SecA ATPase Inhibitors; assay type: functional; conditions: 30 µM
[2] = target: T1, Ubiquitin-activating enzyme e1, putative (Leishmania donovani (strain BPK282A1)) (UniProt E9BSI1); assay: Leishmania donovani Ubiquitin Activating Enzyme (LdE1); assay type: functional; conditions: 30 µM
T1 sequence (whole entry): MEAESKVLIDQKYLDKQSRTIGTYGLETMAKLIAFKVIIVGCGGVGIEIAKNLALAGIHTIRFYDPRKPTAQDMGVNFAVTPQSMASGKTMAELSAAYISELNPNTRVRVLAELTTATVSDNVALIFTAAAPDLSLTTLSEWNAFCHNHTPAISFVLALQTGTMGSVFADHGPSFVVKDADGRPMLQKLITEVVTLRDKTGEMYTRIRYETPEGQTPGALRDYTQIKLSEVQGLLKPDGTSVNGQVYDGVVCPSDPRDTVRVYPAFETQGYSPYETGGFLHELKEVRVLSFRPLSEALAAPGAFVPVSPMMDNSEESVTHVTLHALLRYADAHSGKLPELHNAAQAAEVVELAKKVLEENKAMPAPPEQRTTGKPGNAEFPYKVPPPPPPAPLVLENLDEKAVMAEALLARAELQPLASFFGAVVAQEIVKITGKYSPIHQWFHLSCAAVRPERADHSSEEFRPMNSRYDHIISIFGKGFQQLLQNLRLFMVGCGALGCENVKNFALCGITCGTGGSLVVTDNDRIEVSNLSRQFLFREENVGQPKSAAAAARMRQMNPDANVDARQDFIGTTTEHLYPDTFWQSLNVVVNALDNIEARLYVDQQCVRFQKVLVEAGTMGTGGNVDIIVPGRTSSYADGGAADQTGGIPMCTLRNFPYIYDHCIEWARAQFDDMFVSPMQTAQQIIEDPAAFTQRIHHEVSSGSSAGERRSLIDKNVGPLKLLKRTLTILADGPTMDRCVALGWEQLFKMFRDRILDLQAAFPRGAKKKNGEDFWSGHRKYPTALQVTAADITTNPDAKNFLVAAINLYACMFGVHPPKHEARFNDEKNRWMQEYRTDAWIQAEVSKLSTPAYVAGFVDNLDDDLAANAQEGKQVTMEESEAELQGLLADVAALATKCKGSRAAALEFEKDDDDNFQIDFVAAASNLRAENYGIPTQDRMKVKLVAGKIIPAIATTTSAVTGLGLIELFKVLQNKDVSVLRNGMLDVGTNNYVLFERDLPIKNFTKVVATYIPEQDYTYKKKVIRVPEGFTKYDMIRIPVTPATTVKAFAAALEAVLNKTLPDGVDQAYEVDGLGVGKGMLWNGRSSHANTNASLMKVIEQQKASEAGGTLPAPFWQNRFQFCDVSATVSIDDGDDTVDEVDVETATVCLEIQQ

[3] = target: AMP-activated protein kinase, AMPK (Homo sapiens) (UniProt P54646+O43741+P54619+Q9UGJ0+Q9Y478+Q13131+Q9UGI9); assay: AMP-dependent Kinase enzyme assay. An in vitro enzyme assay that detects ADP turnover that is directly proportional to AMPK activity. This uses naive AMPK that is activated during the assay with MK-8722; assay type: functional; conditions: 30 µM
[4] = target: Sialic acid-binding Ig-like lectin 9 (Homo sapiens) (UniProt Q9Y336); assay: Hs-Siglec9 ALPHAscreen SOP 20170721; conditions: 10 µM
[5] = tested on: Trypanosoma cruzi; assay: Trypanosoma cruzi phosphomannomutase and mannose-1-phosphate guanylyltransferase assay; assay type: functional; conditions: 10 µM
[6] = target: T2, Arginase-2, mitochondrial (Homo sapiens) (UniProt P78540); assay: in vitro enzyme assay to detect the production of urea directly proportional to the activity of Arginase II; assay type: functional; conditions: 33.3 µM; further: in the data most compounds retested in dose-response had high values
T2 sequence (whole entry): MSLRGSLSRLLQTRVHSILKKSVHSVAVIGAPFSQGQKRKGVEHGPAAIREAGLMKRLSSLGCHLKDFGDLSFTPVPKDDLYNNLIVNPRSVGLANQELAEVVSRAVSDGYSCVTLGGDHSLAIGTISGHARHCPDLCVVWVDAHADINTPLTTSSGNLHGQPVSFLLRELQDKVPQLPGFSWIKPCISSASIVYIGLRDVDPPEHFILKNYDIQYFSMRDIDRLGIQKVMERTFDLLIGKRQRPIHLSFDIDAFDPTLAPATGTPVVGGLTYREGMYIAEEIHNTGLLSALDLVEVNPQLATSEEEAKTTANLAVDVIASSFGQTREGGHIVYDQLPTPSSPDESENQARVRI

[7] = target: T3, Proteasome subunit beta (Trypanosoma cruzi) (UniProt O96673); assay: Trypanosoma cruzi proteasome chymotrypsin-like activity (TcProtChymo) assay.; further: in the data most compounds retested in dose-response had high values; assay type: functional; conditions: 9.37 µM
T3 sequence (whole entry): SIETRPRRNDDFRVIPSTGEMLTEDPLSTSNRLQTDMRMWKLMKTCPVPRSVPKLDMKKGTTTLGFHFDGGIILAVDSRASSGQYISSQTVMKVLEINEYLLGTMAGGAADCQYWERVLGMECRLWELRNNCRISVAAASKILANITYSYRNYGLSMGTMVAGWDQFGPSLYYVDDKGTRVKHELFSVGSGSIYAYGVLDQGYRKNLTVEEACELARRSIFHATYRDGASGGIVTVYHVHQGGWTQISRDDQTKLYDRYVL

[8] = species: Homo sapiens; assay: To identify inhibition of the IFN signalling (Jak-Stat) pathway via expression of an eGFP reporter gene under the control of an IFN-stimulated response element (ISRE) containing MxA promoter.; assay type: functional; conditions: 30 µM
[9] = target: T4, Tyrosyl-tRNA synthetase, putative (Trypanosoma cruzi (strain CL Brener)) (UniProt Q4DSP6); assay: Trypanosoma cruzi tyrosyl tRNA synthetase (TcYRS) _High Tyrosine SOP; assay type: functional; conditions: 30 µM; further: in the data most compounds retested in dose-response had high values
T4 sequence (whole entry): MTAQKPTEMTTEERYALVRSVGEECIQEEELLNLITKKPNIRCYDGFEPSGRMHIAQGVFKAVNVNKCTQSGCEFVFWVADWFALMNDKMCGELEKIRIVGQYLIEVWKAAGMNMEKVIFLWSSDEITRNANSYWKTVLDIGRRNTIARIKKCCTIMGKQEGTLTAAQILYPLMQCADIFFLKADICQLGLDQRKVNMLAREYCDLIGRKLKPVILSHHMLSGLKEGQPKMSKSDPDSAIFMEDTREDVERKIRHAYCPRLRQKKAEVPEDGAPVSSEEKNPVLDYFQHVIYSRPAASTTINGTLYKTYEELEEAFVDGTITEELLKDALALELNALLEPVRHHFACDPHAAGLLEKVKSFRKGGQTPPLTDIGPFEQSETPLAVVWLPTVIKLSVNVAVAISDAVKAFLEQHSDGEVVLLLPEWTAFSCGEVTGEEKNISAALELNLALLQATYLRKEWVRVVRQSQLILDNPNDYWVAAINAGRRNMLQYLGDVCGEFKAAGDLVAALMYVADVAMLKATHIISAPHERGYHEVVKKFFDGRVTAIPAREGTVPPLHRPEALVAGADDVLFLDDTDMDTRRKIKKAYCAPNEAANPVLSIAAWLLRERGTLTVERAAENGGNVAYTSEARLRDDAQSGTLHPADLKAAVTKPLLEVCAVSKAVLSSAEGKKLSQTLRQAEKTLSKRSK

[10] = target: T4, Tyrosyl-tRNA synthetase, putative (Trypanosoma cruzi (strain CL Brener)); assay: Trypanosoma cruzi tyrosyl tRNA synthetase (TcYRS) SOP; assay type: functional; conditions: 30 µM
[11] = target: Chromo domain-containing protein 1 (Saccharomyces cerevisiae (strain ATCC 204508 / S288c) (Baker's yeast)) (UniProt P32657); assay: ScCHD-1 Enzyme Inhibition Assay; assay type: functional; conditions: 30 µM; further: in the data most compounds retested in dose-response had high values
Chromo domain-containing protein 1 (Saccharomyces cerevisiae (strain ATCC 204508 / S288c) (Baker's yeast)), sequence (P32657 whole entry, the tested form may be a part): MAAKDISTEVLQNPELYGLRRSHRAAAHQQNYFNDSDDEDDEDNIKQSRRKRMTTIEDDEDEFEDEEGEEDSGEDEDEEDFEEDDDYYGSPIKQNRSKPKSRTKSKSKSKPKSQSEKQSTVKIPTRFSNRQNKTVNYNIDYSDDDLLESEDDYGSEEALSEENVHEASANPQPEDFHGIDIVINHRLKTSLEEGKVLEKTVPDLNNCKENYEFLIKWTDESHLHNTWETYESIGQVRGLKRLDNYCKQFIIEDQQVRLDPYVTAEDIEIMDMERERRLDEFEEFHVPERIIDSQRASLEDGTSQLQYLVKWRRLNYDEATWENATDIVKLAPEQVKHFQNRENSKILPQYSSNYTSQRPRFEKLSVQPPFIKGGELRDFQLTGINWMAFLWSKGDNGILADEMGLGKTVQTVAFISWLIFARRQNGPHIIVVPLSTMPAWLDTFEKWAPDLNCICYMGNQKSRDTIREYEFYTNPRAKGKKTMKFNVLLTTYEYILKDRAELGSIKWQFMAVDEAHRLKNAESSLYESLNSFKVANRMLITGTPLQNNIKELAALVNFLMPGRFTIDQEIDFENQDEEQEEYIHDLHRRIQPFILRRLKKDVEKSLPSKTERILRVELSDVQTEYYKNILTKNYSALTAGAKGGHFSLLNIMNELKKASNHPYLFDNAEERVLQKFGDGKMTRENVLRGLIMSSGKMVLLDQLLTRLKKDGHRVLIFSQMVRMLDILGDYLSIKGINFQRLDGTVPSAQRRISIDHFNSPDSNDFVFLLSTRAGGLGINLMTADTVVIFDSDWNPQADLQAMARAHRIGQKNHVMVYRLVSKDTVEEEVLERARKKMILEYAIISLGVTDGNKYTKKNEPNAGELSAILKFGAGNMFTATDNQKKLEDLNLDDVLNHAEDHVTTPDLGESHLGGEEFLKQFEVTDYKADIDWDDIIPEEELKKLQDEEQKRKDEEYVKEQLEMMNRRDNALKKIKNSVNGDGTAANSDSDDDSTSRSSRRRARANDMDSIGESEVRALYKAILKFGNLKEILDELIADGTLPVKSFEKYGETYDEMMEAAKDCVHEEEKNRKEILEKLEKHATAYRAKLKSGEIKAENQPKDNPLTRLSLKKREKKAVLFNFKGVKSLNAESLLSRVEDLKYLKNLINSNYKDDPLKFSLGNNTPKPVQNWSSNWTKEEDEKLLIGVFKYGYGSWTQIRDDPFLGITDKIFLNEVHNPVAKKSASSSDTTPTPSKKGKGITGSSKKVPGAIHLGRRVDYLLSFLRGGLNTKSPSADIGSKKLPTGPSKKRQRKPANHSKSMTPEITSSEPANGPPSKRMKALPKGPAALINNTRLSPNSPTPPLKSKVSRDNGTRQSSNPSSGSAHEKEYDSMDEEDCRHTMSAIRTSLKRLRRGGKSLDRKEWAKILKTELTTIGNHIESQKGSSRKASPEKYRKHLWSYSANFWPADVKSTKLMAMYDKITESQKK

Protein translocase subunit SecA (Escherichia coli (strain K12)), sequence (P10408 whole entry): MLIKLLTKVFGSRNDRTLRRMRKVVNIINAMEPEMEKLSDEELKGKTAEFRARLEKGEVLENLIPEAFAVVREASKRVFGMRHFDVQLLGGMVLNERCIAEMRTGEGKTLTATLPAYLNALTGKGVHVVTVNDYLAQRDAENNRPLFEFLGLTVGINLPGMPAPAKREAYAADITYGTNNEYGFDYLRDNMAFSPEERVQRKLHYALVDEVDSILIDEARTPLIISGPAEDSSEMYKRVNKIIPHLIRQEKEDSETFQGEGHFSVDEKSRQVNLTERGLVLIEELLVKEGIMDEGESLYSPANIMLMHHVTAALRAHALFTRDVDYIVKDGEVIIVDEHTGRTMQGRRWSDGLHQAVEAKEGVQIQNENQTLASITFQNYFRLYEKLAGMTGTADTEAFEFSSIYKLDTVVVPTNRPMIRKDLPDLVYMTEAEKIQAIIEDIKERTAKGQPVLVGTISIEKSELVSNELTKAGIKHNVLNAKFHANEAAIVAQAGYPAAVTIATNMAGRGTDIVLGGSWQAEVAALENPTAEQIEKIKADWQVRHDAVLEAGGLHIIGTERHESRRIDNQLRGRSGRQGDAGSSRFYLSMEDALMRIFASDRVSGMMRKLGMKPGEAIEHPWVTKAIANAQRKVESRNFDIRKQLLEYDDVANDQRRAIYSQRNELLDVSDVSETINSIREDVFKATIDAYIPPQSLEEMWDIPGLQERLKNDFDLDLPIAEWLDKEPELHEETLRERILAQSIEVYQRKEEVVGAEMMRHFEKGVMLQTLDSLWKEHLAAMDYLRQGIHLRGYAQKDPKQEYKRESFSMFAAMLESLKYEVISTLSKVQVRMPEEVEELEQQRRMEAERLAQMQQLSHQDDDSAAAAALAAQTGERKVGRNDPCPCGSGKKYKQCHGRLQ
Sialic acid-binding Ig-like lectin 9 (Homo sapiens), sequence (Q9Y336 whole entry): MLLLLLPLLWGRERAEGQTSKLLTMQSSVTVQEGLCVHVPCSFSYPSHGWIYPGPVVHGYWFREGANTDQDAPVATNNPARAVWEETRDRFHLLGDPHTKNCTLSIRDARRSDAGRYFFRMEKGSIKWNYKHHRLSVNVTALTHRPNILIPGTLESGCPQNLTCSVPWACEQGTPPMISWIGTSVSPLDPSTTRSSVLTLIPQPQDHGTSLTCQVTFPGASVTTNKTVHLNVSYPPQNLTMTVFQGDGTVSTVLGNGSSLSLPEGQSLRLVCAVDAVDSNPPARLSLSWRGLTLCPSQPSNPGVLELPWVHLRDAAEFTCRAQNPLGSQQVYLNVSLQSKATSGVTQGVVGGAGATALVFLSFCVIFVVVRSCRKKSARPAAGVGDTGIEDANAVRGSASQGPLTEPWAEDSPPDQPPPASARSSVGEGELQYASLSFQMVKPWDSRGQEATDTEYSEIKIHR

SMILES	Percent Effect [1]	Percent Effect [2]	Percent Effect [3]	Percent Effect [4]	Percent Effect [5]	Percent Effect [6]	Percent Effect [7]	Percent Effect [8]	Percent Effect [9]	Percent Effect [10]	Percent Effect [11]
Cc1ccccc1CSc1nc(N)cc(N2C[C@H](O)[C@@H](N(C)C)C2)n1	-8.01%	5.41%	-13.8%	0.783%	1.07%	1.24%	12.6%	5.8%	8.6%	18.5%	-3.84%
CCc1ccc(OCC(O)CN2CCC(O)CC2)cc1 (stereo not given)	-6.44%	-2.6%	5.75%	-12.1%	-4.21%	-1.05%	5.42%	11.1%	-2.86%	0%	-19%
COc1ccc(CN2CCc3nc(C4CCCCN4C)ncc3C2)cc1 (stereo not given)	-0.233%	-8%	-0.187%	-0.354%	3.54%	-2.1%	28.3%	11.8%	21.3%	26.9%	-1.3%
CCOc1ccccc1OC1CCN(C(=O)c2nc(=O)[nH][nH]2)CC1	-5.6%	18.4%	-5.81%	1.22%	10.5%	-3.06%	13.9%	18.1%	6.37%	19.5%	-9.11%
Cc1ccc(N(CC(=O)c2ccc(Br)cc2)C2=NCCCCC2)cc1	-1.45%	-55.3%	5.34%	3.76%	5.55%	-11.8%	11%	17.9%	4.25%	-2.6%	-1.8%
O=C(CN(Cc1cccnc1)CC1CCCO1)Nc1ccc(F)cc1 (stereo not given)	-3.61%	2.74%	1.19%	0.415%	-2.35%	-1.82%	10.3%	5.96%	0%	0%	0.815%
CCc1csc(C2CCCN(C(=O)c3cnn(CC)c3)C2)n1 (stereo not given)	-1.78%	-2.63%	68.6%	-1.18%	-1.46%	3.55%	6.04%	6.86%	3.19%	-2.6%	-7.82%
COc1cc(CNCc2ccc(C(C)O)cc2)cc2c1OCO2 (stereo not given)	-4.95%	18.9%	2.1%	10.4%	8.45%	0.185%	20.8%	15.6%	9.9%	28.1%	-9.5%
O=C(O)c1cc(S(=O)(=O)Nc2cc(F)ccc2F)cc2c1OCCO2	-3.9%	-2.63%	4.03%	6.95%	-6.44%	3.6%	4.65%	3.03%	0.493%	1.24%	-3.53%
O=C(NCCN1CCc2ccccc2C1)c1scnc1Cl	-2.6%	13.2%	-2.29%	-8.63%	6.26%	-3.24%	18%	6.79%	-6.4%	23.5%	-6.08%
CNS(=O)(=O)c1ccc(C(=O)N2CCCC(n3cccn3)C2)cc1 (stereo not given)	-7.19%	13.2%	-7.33%	8.86%	4.89%	-4.21%	2.17%	1.3%	3.43%	17.1%	-14.7%
Cn1ccc(NC(=O)Cc2cccc(F)c2)n1	-2.82%	5.41%	2.46%	-6.52%	3.71%	-3.33%	12.3%	15%	12.9%	13.4%	113%
Cc1csc([C@@H]2C[C@@H]3CCN(Cc4cnn(C)c4)C[C@H]3O2)n1	-5.44%	2.6%	-0.433%	1.83%	-0.0983%	-5.52%	3.33%	-23.4%	1.07%	1.24%	-4%
COc1cccc(CN2CCN(c3ccc4nncn4n3)C(C)C2)c1 (stereo not given)	-6.29%	-20.8%	-1.07%	-4.72%	-3%	0.712%	-1.86%	85.3%	6.8%	-2.44%	5.81%
Cc1cnn(CCNCc2csc(-c3ccc(F)cc3)n2)c1	-3.56%	-15.8%	4.58%	5.27%	3.19%	0.383%	1%	1.14%	1.47%	0%	5.05%
CC(C)(CNC(=O)NCCOc1cccc(F)c1)C(N)=O	-3.85%	7.89%	1.82%	8.76%	0.94%	2.3%	0.167%	-5.69%	6.37%	17.1%	-6.58%
CCNC(=O)NC(=O)CSC(C)c1ccccc1F (stereo not given)	-2.26%	0%	-7.52%	16.2%	3.8%	16.7%	11.3%	-1.43%	3.83%	25.9%	-6.89%
CCc1n[nH]c(C2CN(CC(=O)NCCc3ccsc3)CCO2)n1 (stereo not given)	-2.71%	5.48%	-4.4%	11.2%	5.09%	4.09%	1.42%	4.97%	1.07%	5%	-5.13%
CN(C)S(=O)(=O)N1CCC(Oc2ccc(C#N)cc2)CC1	-1%	1.39%	2.51%	-6.53%	-6.12%	1.77%	16.8%	17.2%	2.1%	2.56%	-0.203%
O=C(O)c1nnn(Cc2cccc(C(F)(F)F)c2)c1-c1cccnc1	2.36%	6.67%	10.2%	-2.89%	-4.13%	-10.4%	8.5%	4%	7.41%	12.8%	-7.79%
